This is an account of results in PubChem BioAssay (NCATS).

Inconclusive results are not listed. Calls of active or inactive are those of the source. The call rests on the fitted dose curve; in most records, active means well fitted curve in either direction with a large enough effect (not every such curve was filed as active); inconclusive means small, poorly fitted or top-dose-only effect, or another doubt; inactive means flat fitted curve, though single readings scatter.

The target of this test is Mitogen-activated protein kinase 10 (Mus musculus) (UniProt Q61831). The test is described as follows: JNK3 AlphaScreen Assay (AID 530).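 Further: kinase came from lysate of stimulated human HepG2 cells.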 The settings on record: JNK3 lysate, c-Jun phosphorylation; series mostly up to 57.1 µM. From the text:
NIH Chemical Genomics Center [NCGC]
NIH Molecular Libraries Screening Centers Network [MLSCN]
The c-jun N-terminal kinase (JNK) family are serine/threonine protein kinases that phosphorylate c-jun, a component of the transcription factor […] (AP-1). JNK kinases are members of the mitogen-activated protein kinase family including the extracellular regulated kinases and p38 kinases. Three JNK genes (JNK 1, 2, and 3) have been identified in humans so far. JNK1 and JNK2 have a broad distribution and JNK3 is primarily found in neuronal tissues and cardiac myocytes.
JNK3 has been under consideration as a target for the treatment of neurodegenerative disorders. […] JNK pathway is also involved in pathological process in a mouse model of Parkinson's disease (Xia et al., 2001).
Given these potential tissue distributions and links to neuroprotection, JNK3 inhibitors should provide useful investigational tools to study the role of this kinase in several diseases including, arthritis, stroke, myocardial infarction, ischemic injury and Parkinson's disease.
A homogeneous AlphaScreen is developed to measure the activity of JNK3. AlphaScreen is a two bead-based proximity-dependent chemical energy transfer luminescent assay platform. The phosphorylation of a biotinylated c-jun substrate by JNK3 can be detected with an antibody raised against phosphorylated c-jun. This process brings streptavidin donor beads and Protein-A acceptor beads to within a proximity range of <200 nm, and subsequently lead a chemical luminescent reaction upon exciting donor beads with 680 nm laser excitation light. Inhibition of JNK3 activity by small molecules and subsequent decrease in the antibody binding to biotinylated c-jun could attenuate or abolish this chemical luminescent reaction.
Yang DD, Kuan CY, Whitmarsh AJ, Rincon M, Zheng TS, Davis RJ, Rakic P and Flavell RA (1997) Absence of excitotoxicity-induced apoptosis in the hippocampus of mice lacking the Jnk3 gene. Nature 389:865-870. [PMID: 9349820]
Herdegen T, Claret FX, Kallunki T, Martin-Villalba A, Winter C, Hunter T, and Karin M (1998) Lasting N-terminal phosphorylation of c-Jun and activation of c-Jun N-terminal kinases after neuronal injury. J.Neurosci. 18:5124-5135. [PMID: 9651196]
Xia XG, Harding T, Weller M, Bieneman A, Uney JB and Schulz JB (2001) Gene transfer of the JNK interacting protein-1 protects dopaminergic neurons in the MPTP model of Parkinson's disease. Proc.Natl.Acad.Sci.U.S.A. 98:10433-10438.
NCGC Assay Protocol Summary:
GST-cJun (1-79) (Stratagene, La Jolla CA, #205145) was biotnylated by PerkinElmer (PerkinElmer-BioSignalInc. Montreal, Canada) and was detectable by the streptavidin Donor beads. Anti-(phospho)cJun (Ser73) antibody was from UpState (Charlottesvilles, VA, #06-659). JNK3-containing lysates were generated from HepG2 cells and pre-activated by interleukin1-beta and tumor necrosis factor alpha. All reagents were stored at -20 C before using. Phosphorylated biotinylated-GST-cJun was recognized by Anti-(phospho)cJun (Ser73) antibody and this process brings acceptor and donor beads together. Therefore JNK3 phosphorylation of cJun can be measured by Alpha reading by EnVision (PerkinElmer, Boston, MA).
The composition of kinase buffer was (in mM) 20 tris- HCl (pH 7.6) 10 MgCl2, 1 DTT, and 0.1 Na3VO4 and 0.01% Tween-20. Beads were diluted in detection buffer containing (in mM) 20 tris-HCl (pH 7.7), 20 NaCl and 80 EDTA and 0.3% BSA. The assay was performed at room temperature. All compounds were screened as titrations from 0.6 nM to 46 uM final concentration. The assay was performed in 1536-well format (white solid bottom and untreated) as follows:
Sequence,Parameter,Value,Description
1,Reagent,3 uL,Biotin-GST-cJun, Anti-(phospho)cJun and pre-activated JNK3-containing lysates
2,Compound,23 nL,Final concentration was 0.6nM to 46uM
3,Time,15 minutes,Room Temperature
4,Reagent,1 uL,ATP final concentration 10uM
6,Reagent,0.5 uL,2ng/well bead mixture
[…]
Background: Bead proximity is the source of the signal in Alpha formats.
On to `c1ccc(N2CC3(CCNCC3)C2)cc1`, for which the result was inactive.
As for `C=C(C)C(=O)OCC1CO1` (stereo not given), the entry is “inactive”.
As for `CC(C)NC(=O)N1CCC2(CC1)CCN(C(=O)Oc1ccccc1)CC2`, the entry is “inactive”; as for `CN1CCCC2(CCN(C(=O)Oc3ccccc3)CC2)C1`, “inactive”; as for `CN1CCc2cc3c(cc2[C@@H]1[C@@H]1OC(=O)c2c1ccc1c2OCO1)OCO3`, “inactive”.
As for `CC(C)(C)OOC(C)(C)C`, the entry is “inactive”; as for `C[N+](C)(C)Cc1ccccc1`, “inactive”.
In the case of `CC(Cl)Cl`, the molecule was classed as inactive.
For `N#C/C(=C\c1ccc(O)c(O)c1)C(N)=S`, the result was inactive.
Regarding `CC(C)NC(=O)N1CCCC2(CCN(C(=O)Oc3ccccc3)CC2)C1`, the result was inactive.
In the case of `Clc1ccc(CO[C@@H](Cn2ccnc2)c2ccc(Cl)cc2Cl)cc1` it was “inactive”; in that of `COc1ccc(OC)c([C@H](O)[C@H](C)N)c1`, “inactive”; in that of `C#CCN(C)[C@@H](C)Cc1ccccc1`, “inactive”.
As for `C[C@@]12CC(=O)[C@H]3[C@@H](CCC4=CC(=O)CC[C@]43C)[C@H]1CCC2=O`, the entry is “inactive”; as for `CCN(CC)C(=O)N[C@@H]1C[C@H]2c3cccc4[nH]cc(c34)C[C@@H]2N(C)C1`, “inactive”.
In the case of `O=C(Oc1ccccc1)N1CCC2(CCN(Cc3nccs3)CC2)CC1` it was “inactive”; in that of `CC(C)[C@@]1(NC(=O)[C@@H]2C[C@H]3c4cccc5[nH]cc(c45)C[C@@H]3N(C)C2)O[C@]2(O)[C@H]3CCCN3C(=O)[C@H](Cc3ccccc3)N2C1=O`, “inactive”.
Take `CN1Cc2c(ccc3c2OCO3)[C@@H]2[C@@H](O)Cc3cc4c(cc3[C@@H]21)OCO4`: the outcome was inactive.
In the case of `CC(C)NC(=O)N1CC[C@@]2(CCCNC2)C1` it was “inactive”.
Take `C=C(C)C#N`: the molecule was classed as inactive.
As for `O=[N+]([O-])c1cccc2ccccc12`, the entry is “inactive”; as for `O=C(Nc1ccccc1)N1CC[C@@]2(CCCNC2)C1`, “inactive”.
For `CCCCC/C=C\C/C=C\C/C=C\C/C=C\CCCC(=O)Nc1ccc(O)cc1`, the call was inactive.
As for `O=C(O)COc1ccc(Cl)cc1Cl`, the entry is “inactive”; as for `C[N+]1([O-])[C@@H]2CC(OC(=O)[C@@H](CO)c3ccccc3)C[C@@H]1[C@H]1O[C@H]12` (stereo not given in full), “inactive”; as for `O=C(Oc1ccccc1)N1CCC2(CC1)CCN(C(c1ccccc1)c1ccccc1)CC2`, “inactive”.
Take `CC(C)(C)OO`: the molecule was called inactive.
As for `C=CC(C)=O`, the entry is “inactive”.
As for `CCOc1ccc(N)cc1`, the entry is “inactive”; as for `CC(C)[C@@]1(NC(=O)[C@@H]2C[C@H]3c4cccc5[nH]cc(c45)C[C@@H]3N(C)C2)O[C@]2(O)[C@H]3CCCN3C(=O)CN2C1=O`, “inactive”.
In the case of `c1cnc(N2CCC3(CCNCC3)CC2)nc1` it was “inactive”; in that of `COc1ccc(NC(=O)N2CCC3(CC2)CCN(C(=O)Oc2ccccc2)CC3)cc1`, “inactive”.
`c1ccc(CN2CC[C@@]3(CCCNC3)C2)cc1`: the molecule was called inactive.
For the molecule `CC[C@H](C)C(=O)O[C@@H]1[C@H](O)[C@@H]2[C@H](CN3C[C@@H](C)CC[C@@H]3[C@@]2(C)O)[C@@H]2C[C@@]34O[C@@]5(O)[C@@H](OC(=O)[C@](C)(O)CC)CC[C@@]3(C)[C@H]5[C@H](OC(C)=O)[C@@H](OC(C)=O)[C@H]4[C@]12O`, the call was inactive.
In the case of `CN1CCC2(CC1)CCN(C(=O)c1ccco1)CC2` it was “inactive”; in that of `c1cnc(N2CC3(CCNCC3)C2)nc1`, “inactive”; in that of `CN1[C@@H]2CC[C@H]1CC(O)C2` (stereo not given in full), “inactive”.
As for `CC[N@+]1(C)CCC[C@@H](OC(=O)C(O)(c2ccccc2)c2ccccc2)C1`, the entry is “inactive”.
With `Cc1noc(C)c1C(=O)N1CCC[C@@]2(CCN(CC(C)C)C2)C1`, the result was inactive.
As for `N#Cc1ccc(CN2CCC3(CC2)CCN(C(=O)Oc2ccccc2)CC3)cc1`, the entry is “inactive”.
